Measurements taken from PMC8384837, “Expanding the binding specificity for RNA recognition by a PUF domain”.

Molecular target: PUM1 PUF domain R5-RFS (Homo sapiens, UniProt Q14671 828-1176, C1007R;R1008F;Q1011S)
Experiment: yeast three-hybrid, YBZ-1, SC-Leu-His + 0.5 mM 3-AT, 4 days
Details: tags: N-Gal4 AD-HA kept; label: inside an RPR1-promoter hybrid RNA with tandem MS2 sites; ssRNA
Summary of the method: (§1)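 Pumilio-1 PUF domain libraries, randomized (NNK) at the three base-contacting residues of each repeat, were co-expressed with matching RNA elements from a centromeric plasmid in strain YBZ-1 (LexA–MS2 coat fusion, HIS3 reporter). Transformants were plated on SC-Leu (input) and SC-Leu-His + 0.5 mM 3-AT (selection) for four days, and repeat regions were PCR-amplified and Illumina-sequenced. The interaction score is the log2 change in variant frequency from input to selection, with pseudocount 1 where absent.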

Sequence | binding signal
GGCUAGAACUAGUGGAUCCCCCGGCGCCCGGCGGCUCGAGCCCGGGUAAGUGUCAAUAGUCUGCAUGCCGCCGGGCGCCAUGCCUGCAGGUCGACUCUAGAAAACAUG | 5.34 log2 enrichment (interaction score)
GGCUAGAACUAGUGGAUCCCCCGGCGCCCGGCGGCUCGAGCCCGGGUAAGUGUGAAUAGUCUGCAUGCCGCCGGGCGCCAUGCCUGCAGGUCGACUCUAGAAAACAUG | 1.78 log2 enrichment (interaction score)
GGCUAGAACUAGUGGAUCCCCCGGCGCCCGGCGGCUCGAGCCCGGGUAAGUGUAAAUAGUCUGCAUGCCGCCGGGCGCCAUGCCUGCAGGUCGACUCUAGAAAACAUG | 2.61 log2 enrichment (interaction score)
GGCUAGAACUAGUGGAUCCCCCGGCGCCCGGCGGCUCGAGCCCGGGUAAGUGUUAAUAGUCUGCAUGCCGCCGGGCGCCAUGCCUGCAGGUCGACUCUAGAAAACAUG | 5.12 log2 enrichment (interaction score)

Molecular target: PUM1 PUF domain R1-YIR (Homo sapiens, UniProt Q14671 828-1176, S863Y;R864I;Q867R)
Experiment: as above
Details: tags: N-Gal4 AD-HA kept; label: inside an RPR1-promoter hybrid RNA with tandem MS2 sites; ssRNA
Summary of the method: as §1

Sequence | binding signal
GGCUAGAACUAGUGGAUCCCCCGGCGCCCGGCGGCUCGAGCCCGGGUAAGUGUAAAUCGUCUGCAUGCCGCCGGGCGCCAUGCCUGCAGGUCGACUCUAGAAAACAUG | 6.92 log2 enrichment (interaction score)
GGCUAGAACUAGUGGAUCCCCCGGCGCCCGGCGGCUCGAGCCCGGGUAAGUGUAAAUAGUCUGCAUGCCGCCGGGCGCCAUGCCUGCAGGUCGACUCUAGAAAACAUG | 3.77 log2 enrichment (interaction score)
GGCUAGAACUAGUGGAUCCCCCGGCGCCCGGCGGCUCGAGCCCGGGUAAGUGUAAAUUGUCUGCAUGCCGCCGGGCGCCAUGCCUGCAGGUCGACUCUAGAAAACAUG | 4.41 log2 enrichment (interaction score)
